D2 PAM-1: human D2 receptor positive allosteric modulation; P14416; DiscoveRx D2 beta-arrestin cells, luminescence, 90 min; 100% = 57 uM dopamine signal; potentiation, % (test concentration not listed); hit rate 0.23% among 360,000; in the data active means potentiation above about 50%; inconclusive means mostly about 30% to 49%
Target sequence (P14416 whole entry, looked up): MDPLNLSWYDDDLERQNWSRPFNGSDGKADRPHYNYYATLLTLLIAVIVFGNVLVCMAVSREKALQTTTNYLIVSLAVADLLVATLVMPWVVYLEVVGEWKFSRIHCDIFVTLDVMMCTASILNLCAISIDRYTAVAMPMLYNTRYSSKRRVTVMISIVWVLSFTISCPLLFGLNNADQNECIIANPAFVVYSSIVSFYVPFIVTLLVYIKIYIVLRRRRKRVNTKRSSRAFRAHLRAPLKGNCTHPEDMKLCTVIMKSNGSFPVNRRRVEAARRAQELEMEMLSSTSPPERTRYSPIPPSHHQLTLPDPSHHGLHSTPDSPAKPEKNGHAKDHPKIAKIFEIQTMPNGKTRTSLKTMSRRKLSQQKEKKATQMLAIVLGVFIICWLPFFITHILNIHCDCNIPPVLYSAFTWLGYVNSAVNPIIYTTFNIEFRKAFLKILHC
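PathHunter D2 cells, attached overnight at 37 deg C, received compound in DMSO plus dopamine at EC20 (50 nM final) for 90 min at 37 deg C. Beta-arrestin recruitment was read as luminescence after 1 h with detection reagent at ambient temperature.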
D2 antagonist: antagonists of human D2 dopamine receptor | P14416 | HEK293 TREx D2 cells, calcium flux, dopamine EC80 | inhibition, % at 10 µM | hit rate 2% among 340,000; in the data active means inhibition above about 30%; inactive means below that, where a call was filed; further: 0% is about no effect
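Calcium flux kinetic readout in an inducible HEK293 TREx D2 line plated overnight at 30 C. After 180 s compound exposure, an EC80 dopamine challenge follows with another 180 s kinetic read to detect antagonism.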
D2 PAM-2: positively modulates the human D2 dopamine receptor allosterically; P14416; HEK293 T-REx D2, calcium flux, EC20 dopamine potentiation; potentiation, % at 10 µM; hit rate 0.34% among 340,000; AID 485347;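 active means potentiation over 3 SD above the plate norm, cut at about 30% in these data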; further: 0% is about no effect
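Primary screen. Calcium kinetics in induced HEK293 T-REx D2 cells: compound pre-addition 180 s, EC20 dopamine, 180 s more.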
D2 ag-1: activates the human D2 dopamine receptor. activation, % (test concentration not listed). P14416. DiscoveRx PathHunter D2 beta-arrestin, luminescence, 90 min; 100% = 57 uM dopamine signal. AID 624465. hit rate 0.084% among 360,000; in the data active means activation above about 40%; inconclusive means between about 15% and that limit
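DiscoveRx PathHunter D2 beta-arrestin cells (2,100/well) attached overnight, then compound-stimulated 90 min at 37 C in HBSS/10 mM HEPES/0.1% Tween-20 buffer; beta-galactosidase complementation read by luminescence after 1 h at ambient temperature. Dopamine 57 uM final (EC100) as control.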
D2 ag-2: activates the human D2 dopamine receptor; P14416; HEK293 T-REx D2 cells, calcium flux agonist mode; activation, % at 2 µM; hit rate 0.53% among 340,000; AID 485358;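 active means activation over 3 SD above normal in the single-dose calcium agonist read, cut at about 30% in these data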; further: 0% is about no effect
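Agonism is scored from calcium flux in a force-coupled, inducible HEK293 cell line expressing D2, read kinetically for 180 s after compound addition against dopamine controls.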
Apoferritin bind: candidate novel general anesthetic via apoferritin binding. P02791. apoferritin/1-aminoanthracene competitive binding, fluorescence. Potency, µM (series often up to 77.5 µM), inactives show at the highest dose activity change, negative = displacement, hits mostly inhibitors. hit rate 0.074% among 350,000. AID 485281; active means well fitted inhibition curve with a large enough effect; inconclusive means small, poorly fitted or top-dose-only effect; inactive means no such curve, though single readings can be large or run the other way; further: potency means the concentration at half of the fitted maximal effect; on the % scale 0 is the no-effect control and ±100 the full control effect; nearly all actives have a fitted effect of over 20% in size
Target sequence (P02791 2-175 limits assumed): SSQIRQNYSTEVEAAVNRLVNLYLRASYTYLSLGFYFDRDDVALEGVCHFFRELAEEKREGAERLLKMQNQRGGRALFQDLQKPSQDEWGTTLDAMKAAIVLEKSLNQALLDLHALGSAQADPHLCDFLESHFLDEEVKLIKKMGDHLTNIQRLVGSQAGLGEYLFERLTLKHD
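Apoferritin-based anesthetic binding model; compound displacement of fluorescent 1-AMA measured as endpoint fluorescence after 10 minutes at room temperature, scaled to free-ligand and complex controls.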
Starred values were filed as active, the others as inactive; ? = inconclusive; / = no result shown. Most compounds without a hit are left out; they make up all but 2.5% or so of the library.

SMILES | D2 PAM-1 | D2 antagonist | D2 PAM-2 | D2 ag-1 | D2 ag-2 | Apoferritin bind
COc1cc(NC(=O)c2ccccc2[N+](=O)[O-])ccc1NC(=O)c1cc2ccccc2o1 | -22.9 | / | / | -4.8 | / | /
COC(=O)C(C)Sc1nnc(SC(C)C(=O)OC)s1 (configuration not stated) | -13.7 | 39.7* | 21.4 | -3.0 | -1.3 | -19.3%
CC1CCC(C(C)C)C(OC(=O)C[n+]2cc(-c3ccc(Cl)cc3)n3c2CCCCC3)C1 (configuration not stated) | -6.5 | 33.1* | -5.2 | 1.0 | 0.9 | -18.6%
CSc1ccccc1NC(=O)c1cnc2scc(C)n2c1=O | -1.3 | -5.4 | 35.7* | 0.5 | -0.6 | 1.1%
Cc1oc(-c2cc(F)ccc2F)nc1CN1CCN(c2ncnc3ccccc23)CC1 | -5.6 | 2.6 | -14.7 | 0.5 | 1.3 | -23.9%
Cn1cc(S(=O)(=O)N2CCN(c3ccccc3F)CC2)c(=O)n(C)c1=O | -8.9 | 31.6* | 0.5 | -3.5 | -0.1 | 2.7%
CCN(c1ccccc1)S(=O)(=O)c1cc(C(=O)OC2CCOC2=O)ccc1C (configuration not stated) | 0.8 | -47.7 | 31.0* | -0.8 | 0.7 | /
COc1ccc(C)cc1N/C(N)=N/c1nc(C)cc(C)n1 | -16.6 | -6.7 | -3.4 | -3.6 | 6.0 | -8.7%
COc1ccc(CCn2c(C3CCCCC3)nc3c(c(=O)c4ccccc4n3C)c2=O)cc1 | -8.1 | 18.2 | -7.1 | -3.7 | 9.7 | 5.3%
O=C(c1ccccc1)N1N=C(C(F)(F)F)CC1(O)c1ccccc1 (configuration not stated) | -12.3 | -2.4 | 3.5 | 0.9 | -2.4 | -20.0%
CC1(OC(=O)C2CCCC2)C(=O)C=C2C=C(c3ccsc3)N(C3CCCC3)C=C2C1=O (configuration not stated) | 20.6 | 37.4* | -3.4 | 9.1 | -0.8 | -0.2%
Cn1c(=O)[nH]c(=O)c2c1nc(CN1CCN(c3ccccc3F)CC1)n2CCCc1ccccc1 | -21.4 | -13.8 | 31.7* | 1.4 | 0.1 | -0.5%
CC(C)CN(C(=O)c1cccc(S(=O)(=O)N2CCN(c3ccc(F)cc3)CC2)c1)C1CCS(=O)(=O)C1 (configuration not stated) | -21.1 | 34.6* | -8.3 | -3.9 | 0.1 | /
CC(C)CN(C(=O)Cn1nnc(-c2ccc(F)cc2)n1)C1CCS(=O)(=O)C1 (configuration not stated) | -67.1 | 55.3* | -5.6 | -6.4 | 0.6 | /
CCOc1cc(CN2CCCCCC2)ccc1OC | -4.6 | 6.7 | -12.1 | -6.6 | 0.0 | -1.8%
NNC(=O)CNC(=O)C12CC3CC(CC(C3)C1)C2 | -0.4 | -0.6 | -1.1 | -0.9 | 1.3 | 7.94µM*
O=C(CC1C(=O)NCCN1C(=O)Nc1ccccc1)Nc1ccc(F)cc1 (configuration not stated) | -4.3 | -0.9 | -2.3 | -3.7 | 1.0 | -4.2%
CC1CCCCC1NC(=O)CO/N=C/c1ccccc1OC(F)F (configuration not stated) | -2.0 | 5.9 | -12.4 | 1.0 | -1.3 | -9.3%
CC1=C(C(=O)N2CCCCCC2)CC(CC(=O)NCCN2CCOCC2)C(=O)N1Cc1ccccc1 (configuration not stated) | -0.8 | / | / | -4.5 | / | /
CCC(C)NCCOc1cc(C)cc(C)c1C (configuration not stated) | -15.1 | 50.9* | -19.6 | -5.6 | 1.4 | -19.0%
CC(C)(CO)CNC(=O)CCc1nnc(CCCc2ccccc2)o1 | -1.8 | 1.7 | -1.8 | -2.8 | 0.6 | -4.8%
Cc1cccc(NC(=O)CN(C)S(=O)(=O)c2cccc3cccnc23)c1C | -17.5 | 7.2 | -4.6 | -3.8 | -0.5 | -6.0%
Cc1cc(C)c2c(n1)nn1c(NCCCN3CCOCC3)cc(C)nc21 | -11.6 | / | / | -3.0 | / | /
COc1ccc(C(CNC(=O)C(C)Oc2ccc(Br)cc2)N2CCCC2)cc1 (configuration not stated) | -28.3 | 40.8* | -35.0 | -6.6 | 0.3 | /
O=C(NCc1ccccc1)c1sc(=S)n2c1[nH]c(=O)c1ccccc12 | -3.6 | -4.9 | 16.9 | -1.2 | 0.8 | -11.6%
SMILES | D2 PAM-1 | D2 antagonist | D2 PAM-2 | D2 ag-1 | D2 ag-2 | Apoferritin bind
Cc1ccc(S(=O)(=O)NCCC(=O)NNc2c(F)c(F)cc(F)c2F)cc1 | -4.4 | / | / | 0.3 | / | /
Cn1c(N)c(C(=O)/C=C/c2ccccc2)c(=O)[nH]c1=O | -2.0 | 53.6* | 4.8 | -1.1 | 0.8 | -7.5%
CC(C(=O)Nc1ccccc1)N(C)CCOc1ccccc1 (configuration not stated) | -13.8 | -14.2 | 0.9 | -0.5 | 1.2 | -3.3%
c1ccc(-c2cc3nc(NCC4CC4)nc(NCC4CCCCC4)c3s2)cc1 | -36.2 | / | / | 40.9* | / | /
CCOC(=O)c1c(C)[nH]c(C)c1S(=O)(=O)N1CCCC(C(=O)Nc2ccc(OC)c(Cl)c2)C1 (configuration not stated) | / | / | -5.8 | / | 0.0 | -20.5%
CC(C)OCCCNC(=O)c1ccc(CS(=O)(=O)c2cccc(C(F)(F)F)c2)o1 | -13.1 | 9.1 | -3.6 | 3.0 | -1.3 | -3.3%
O=C(Nc1ccccc1)c1ccc(NCCN2C(=O)CCC2=O)c([N+](=O)[O-])c1 | -11.2 | 58.6* | 3.4 | -5.3 | 0.2 | -6.4%
CS(=O)(=O)N1CCC(C(=O)Nc2ccc(OCc3ccccc3)cc2)CC1 | -0.7 | 45.5* | 7.7 | -1.5 | 0.6 | -0.6%
CC(C)[C@H](NC(=O)N1CCn2c1nc1ccccc12)C(=O)N[C@@H](C(=O)O)c1ccccc1 | -1.7 | 21.2 | 11.1 | -5.4 | 10.4 | -2.5%
COc1ccc(CN2CCN(Cc3ccc4ccccc4c3)CC2)cc1OC | -14.3 | 4.5 | -16.0 | -5.2 | 0.7 | -4.9%
COc1ccc(Cl)cc1C(=O)NCCN(C)C | -26.1 | 33.5* | -19.4 | -2.0 | -0.2 | -2.6%
COc1ccccc1N1CCN(CC(O)c2ccc3cc[nH]c3c2)CC1 (configuration not stated) | -7.8 | 59.6* | -26.9 | 2.3 | 36.9* | -3.4%
Cc1sc2ncnc(OCC(=O)NC(C)C(C)C)c2c1C (configuration not stated) | -4.6 | -4.9 | 4.6 | -1.6 | -0.3 | -10.8%
CC(C)C(=O)NNc1ccc(C(F)(F)F)cn1 | -1.2 | 0.7 | 1.8 | -3.8 | 0.5 | -1.6%
COc1cc(-c2nc(-c3ccc(C)nc3OC)no2)cc(OC)c1OC | / | 1.5 | -8.2 | / | 1.4 | 3.0%
O=c1c2c(nc3cc(-c4ccccc4)[nH]n13)CCC2 | -9.2 | -19.4 | -3.9 | 0.7 | -0.1 | -4.0%
CC(=O)N1CCCc2cc(S(=O)(=O)N(C)CC(=O)Nc3ccc(F)cc3Cl)ccc21 | / | / | 0.7 | / | 0.0 | -4.5%
CCCn1c(SCC(=O)N2c3ccccc3CC2C)nnc1-c1ccco1 (configuration not stated) | -6.3 | -20.6 | 43.4* | -0.9 | 0.6 | -11.7%
CCC(C)(C)NC(=O)C(c1cccnc1)N(C(=O)c1csnn1)c1ccccc1 (configuration not stated) | -31.1 | 5.1 | 40.3* | -19.1 | 0.2 | -0.4%
COc1ccc(-c2cc3ccccc3n2CC(O)CNCCO)cc1 (configuration not stated) | -17.2 | / | / | -2.2 | / | -15.0%
C/C(=N\NC=O)c1ccncc1 | -7.6 | 3.3 | 30.1* | -18.2 | -0.4 | -1.4%
O=C(O)CSCCc1ccccn1 | -3.8 | 52.8* | -18.9 | -1.6 | -1.4 | -9.7%
COc1ccc(C(=O)N(Cc2sccc2C)C2CCS(=O)(=O)C2)cc1 (configuration not stated) | -14.3 | 37.8* | 0.0 | 2.9 | -0.8 | -5.7%
CCOc1cc(C2C(C(=O)OC)=C(C)N=C3SC(C)C(=O)N32)ccc1OC(C)=O (configuration not stated) | -14.5 | -1.5 | 4.4 | -3.0 | -0.3 | ?
